Records with an inconclusive call do not appear. Calls of active or inactive are those of the source. Unless noted, the call rests on the fitted dose curve; in most records, active means well fitted curve in the direction sought with a large enough effect in the repeat runs; inconclusive means weak or mixed curves; inactive means no such curve, though single readings can be large; an effect the other way counts as inactive or inconclusive.

15 molecules from PubChem BioAssay (Tox21) can be followed below.

The nature of experiment [1]: qHTS assay to identify small molecule antagonists of the estrogen related receptor (ERR) signaling pathway - cell viability counter screen (AID 1224818). Further: potency means the concentration at half of the fitted maximal effect.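 Further: viability measured after 17.5 h of compound exposure.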 In outline: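 ERR reporter cells plated 6 h at 37 C/5% CO2, then compounds in DMSO pin-transferred and incubated 17.5 h at 37 C. Viability read as CellTiter-Fluor fluorescence after 30 min at 37 C.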
Experiment [2] can be described thus: qHTS assay to identify small molecule antagonists of the estrogen related receptor (ERR) signaling pathway (AID 1224819; further: nearly all actives have a fitted effect of over 50% in size; further: potency means the concentration at half of the fitted maximal effect). An outline of the steps: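 ERR reporter cells were plated at 2,000 cells/well and left 6 h at 37 C/5% CO2 before pin-tool transfer of compounds in DMSO. After 18 h at 37 C, One-Glo was added and luminescence was read 30 min later at room temperature.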
On the technique in general: In qHTS, concentration-response curves come from the screen itself.

The nature of experiment [3]: qHTS assay to identify small molecule agonists of the estrogen related receptor (ERR) signaling pathway (AID 1224820). In outline:
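Quantitative HTS of the LOPAC library used NTP ERR reporter cells treated 18 h at 37 C. Signal is luminescence after One-Glo addition and a 30 min room-temperature incubation.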

For experiment [4], the system named is estrogen-related receptor alpha (ERRalpha) with PGC-1alpha coactivator, human. Description: qHTS assay to identify small molecule antagonists of the estrogen related receptor signaling pathway with the pleiotropic PPARgamma coactivator (PGC) (AID 1224821; calls by dose curve; further: nearly all actives have a fitted effect of over 50% in size; further: potency means the concentration at half of the fitted maximal effect). An outline of the steps: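 Quantitative HTS for antagonism: PGC/ERR cells received compounds after 6 h attachment and were incubated 18 h at 37 C, with luminescence (One-Glo) as the endpoint.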

A short description of experiment [5]: qHTS assay to identify small molecule antagonists of the estrogen related receptor signaling pathway with the pleiotropic PPARgamma coactivator (PGC) cell viability counter screen (AID 1224822; further: potency means the concentration at half of the fitted maximal effect). In outline:
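PGC/ERR cells were seeded at 2,000 cells/well, rested 6 h at 37 C/5% CO2, then given compounds in DMSO by pin tool and incubated 17.5 h at 37 C. Viability came from CellTiter-Fluor fluorescence after 30 min.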

Experiment [6] is described as follows: qHTS assay to identify small molecule agonists of the estrogen related receptor signaling pathway with the pleiotropic PPARgamma coactivator (PGC) (AID 1224823). In outline: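 Cell-based luciferase assay in the NTP-supplied PGC/ERR line, 2,000 cells/well; 18 h compound exposure at 37 C, luminescence after One-Glo.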

With `NC(C(=O)O)c1cc(=O)[nH]o1` (centres undefined), the Potency entry in experiment [1], in experiment [2], in experiment [3], in experiment [4], in experiment [5] and in experiment [6] was “inactive” in each case.

For the molecule `O=C(Cc1ccc(Cl)c(Cl)c1)N1CCCCC1CN1CCCC1` (centres undefined), the Potency result in experiment [1], in experiment [2], in experiment [3], in experiment [4], in experiment [5] and in experiment [6] was “inactive” each time.

Regarding `CC(Cc1ccc(OCC(=O)O)cc1)NCC(O)c1cccc(Cl)c1` (centres undefined), the Potency result in experiment [1], in experiment [2], in experiment [3], in experiment [4], in experiment [5] and in experiment [6] was “inactive” each time.

As to `CCCN(CCC)[C@@H]1CCc2ccc(O)cc2C1`, the Potency result in experiment [1], in experiment [2], in experiment [3], in experiment [4], in experiment [5] and in experiment [6] was “inactive” throughout.

As for `O=C1/C(=C/c2ccccc2)C[C@@]2(O)[C@H]3Cc4ccc(O)c5c4[C@@]2(CCN3CC2CC2)[C@H]1O5`, the Potency was 8.74 µM (active) in experiment [1], 2.37 µM (active) in experiment [2], 2.2 µM (active) in experiment [4] and 6.19 µM (active) in experiment [5]. Moreover, the Potency result in experiment [3] and in experiment [6] was “inactive” each time.

As for `OC1CCCCC1N1CCC(c2ccccc2)CC1` (centres undefined), the Potency entry in experiment [1], in experiment [2], in experiment [3], in experiment [4], in experiment [5] and in experiment [6] was “inactive” throughout.

Consider `C=CCN1C[C@@H](C)N([C@H](c2ccc(C(=O)N(CC)CC)cc2)c2cccc(OC)c2)C[C@@H]1C`, for which the Potency result in experiment [1], in experiment [3], in experiment [4], in experiment [5] and in experiment [6] was “inactive” in each case. In addition, the Potency in experiment [2] was 26.6 µM (active).

As to `CC12NC(Cc3ccccc31)c1ccccc12` (centres undefined), the Potency result in experiment [1], in experiment [2], in experiment [3], in experiment [4], in experiment [5] and in experiment [6] was “inactive” throughout.

On to `COc1ccc2[nH]c3c(c2c1)CCNC3`, for which the Potency entry in experiment [1], in experiment [2], in experiment [3], in experiment [4], in experiment [5] and in experiment [6] was “inactive” throughout.

`NC(=NCCC[C@H](N)C(=O)O)N[N+](=O)[O-]`: the Potency result in experiment [1], in experiment [2], in experiment [3], in experiment [4], in experiment [5] and in experiment [6] was “inactive” throughout.

With `NC(N)=NOCCC(N)C(=O)O` (centres undefined), the Potency entry in experiment [1], in experiment [2], in experiment [3], in experiment [4], in experiment [5] and in experiment [6] was “inactive” in each case.

In the case of `Oc1ccc2c3c1O[C@H]1c4[nH]c5ccccc5c4C[C@@]4(O)C(C2)N(CC2CC2)CCC314` (some centres undefined), the Potency entry in experiment [1], in experiment [2], in experiment [3], in experiment [4], in experiment [5] and in experiment [6] was “inactive” in each case.

As for `C#CCN[C@H](C)Cc1ccccc1`, the Potency entry in experiment [1], in experiment [2], in experiment [3], in experiment [4], in experiment [5] and in experiment [6] was “inactive” throughout.

`CC(=O)NBr`: the Potency entry in experiment [1], in experiment [2], in experiment [3], in experiment [4], in experiment [5] and in experiment [6] was “inactive” each time.

For `COC(=O)N1CCN(C(=O)Cc2ccc(Cl)c(Cl)c2)C(CN2CCCC2)C1` (centres undefined), the Potency result in experiment [1], in experiment [3], in experiment [4], in experiment [5] and in experiment [6] was “inactive” in each case.
